According to PubChem BioAssay (NCI):
About 83,000 compounds went through this panel and 20% of them were active in at least one assay; those are over-represented in the sample as a whole.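 Percent growth is the endpoint: 0 to 100 indicates growth inhibition (40 means 60% inhibition), 0 means no net growth, and negative values indicate cell death.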 Unmarked numbers belong to inactive results. Active and inactive are the calls of the source. The calls were made as follows: active = growth percent below 10; inactive = the rest.

What was measured:
Assay in all cases: NCI-60 one-dose screen, 48 h (100 = growth as untreated, 0 = no growth, -100 = all killed)
Settings in all cases: 10 µM
NCI-H23 lung = system: NCI-H23 lung
NCI-H226 lung = system: NCI-H226 lung
NCI-H322M lung = system: NCI-H322M lung
HOP-62 NSCLC = system: HOP-62 NSCLC
NCI-H460 lung = system: NCI-H460 lung
HOP-92 NSCLC = system: HOP-92 NSCLC
NCI-H522 lung = system: NCI-H522 lung
A549/ATCC NSCLC = system: A549/ATCC NSCLC
786-0 renal = system: 786-0 renal
COLO 205 colon = system: COLO 205 colon

| SMILES | growth (NCI-H23 lung) | growth (NCI-H226 lung) | growth (NCI-H322M lung) | growth (HOP-62 NSCLC) | growth (NCI-H460 lung) | growth (HOP-92 NSCLC) | growth (NCI-H522 lung) | growth (A549/ATCC NSCLC) | growth (786-0 renal) | growth (COLO 205 colon) |
| --- | --- | --- | --- | --- | --- | --- | --- | --- | --- | --- |
| O=C1NC(=O)C2C(=O)NC(=O)C1C21CCc2ccccc21 (stereo not drawn) | 91.8% | 87.7% | 106% | 94.3% | 115% | 89.5% | 97.4% | 103% | 101% | 125% |
| O=[N+]([O-])c1ccc(/C=C/C=C/c2ccccc2)c(Cl)c1 | 89.8% | 102% | 96.4% | 105% | 84.5% | 84.4% | 80.9% | 89.8% | 95.6% | 119% |
| CCCCCCCCCCCCCC(=O)Oc1ccc[nH]c1=O | 105% | 92.7% | 87% | 94.1% | 105% | 84.9% | 90.7% | 89.4% | 89.7% | 112% |
| COc1ccc(NC(=O)CCl)cc1 | 61.7% | 82.5% | 99.1% | 81.1% | 83.1% | 87.3% | 47.8% | 84.6% | 80.7% |  |
| Cc1cc(N)c(S(=O)(=O)O)c(N)c1 | 97% | 99.6% | 101% | 94.9% | 104% | 47.1% | 87.9% | 109% | 105% |  |
| COc1ccc(C2(O)CCCCC2)cc1 | 97.9% | 92.1% | 105% | 102% | 105% | 73.2% | 99.7% | 101% | 98.5% | 112% |
| O=S(=O)(O)CC(O)CN1CCN(CCO)CC1 (stereo not drawn) | 94.2% | 108% | 112% | 110% | 114% | 86.2% | 89% | 98.8% | 105% | 106% |
| CNC(=S)NC(C)(C)C | 104% | 102% | 98.4% | 101% | 113% | 83.1% | 98% | 98.3% | 101% | 119% |
| FC(F)(F)c1ccc2c(c1)N(CCCN1CCN(C3CC3)CC1)c1ccccc1S2 | 27% | 75.4% | 112% | 95.7% | 24.4% | 51.1% | 28.7% | 67.3% | 63.9% | 79.9% |
| c1ncc2[nH]cnc2n1 | 104% | 99.5% | 85.7% | 104% | 105% | 89.4% | 89.2% | 86.7% | 95.2% | 101% |
| CC(=O)OCC1OC(OC2=C(CC=C(C)C)C(=O)c3ccccc3C2=O)C(OC(C)=O)C(OC(C)=O)C1OC(C)=O (stereo not drawn) | 23.3% | 57.1% | 77.5% | 94.5% | 34.6% | -3.11% (active) | 22.3% | 79.5% | 88.9% | 66% |
| CC(C)NC(=O)OCc1c(COC(=O)NC(C)C)c(-c2ccc(Cl)c(Cl)c2)n2c1SCC2 | 38.6% | -43.7% (active) | 51.4% | 28.7% | 13.3% | 50.8% | 32% | 55.3% | 19% | 53.6% |
| O=[N+]([O-])c1cccc(C(F)(F)F)c1 | 101% | 98.5% | 132% | 96.9% | 98.1% | 87.8% | 85.5% | 94.7% | 107% | 108% |
| OCCN(CCO)C(=S)S | 102% | 103% | 103% | 108% | 112% | 109% | 101% | 94% | 101% | 114% |
| CC(=O)Cc1cc(-c2cc(CC(C)=O)[nH]n2)n[nH]1 | 102% | 99.3% | 96.2% | 95.1% | 105% | 104% | 95.8% | 102% | 103% | 110% |
| CC(=O)OCC1=CC2OC(=O)C3=COC(OC4OC(CO)C(O)C(O)C4O)C1C32 (stereo not drawn) | 72.4% | 105% | 104% | 108% | 120% | 89.3% | 93.5% | 138% | 98.9% | 114% |
| O=C(CC(=O)c1ccccc1O)c1ccccc1 | 80.8% | 88.6% | 103% | 77.2% | 88.8% | 100% | 83.1% | 89.8% | 89.5% | 101% |
| COc1ccc(-c2cc(-c3cc(-c4ccc(OC)cc4)nc(N)n3)nc(N)n2)cc1 | 102% | 99.4% | 94.3% | 94.7% | 99.5% | 105% | 100% | 97.8% | 103% | 107% |
| Nc1nc2c(c(-c3nc(N)nc4c3CCc3ccccc3-4)n1)CCc1ccccc1-2 | 97.4% | 89.9% | 115% | 91.4% | 117% | 95.1% | 99.1% | 106% | 110% | 116% |
| CC(=O)OCCC(C)CCC=C(C)C (stereo not drawn) | 105% | 105% | 114% | 108% | 104% | 98.8% | 92.7% | 101% | 108% | 114% |
| COc1cc(OC)c2ccc(=O)oc2c1 | 101% | 114% | 107% | 101% | 104% | 98.3% | 116% | 97% | 105% | 107% |
| O=C(CS)Nc1ccc2ccccc2c1 | 111% | 121% | 127% | 120% | 97.6% | 101% | 118% | 122% | 105% | 112% |
| O=C(CN1CCNCC1)N1CCOCC1 | 93.3% | 116% | 106% | 103% | 117% | 103% | 111% | 95.4% | 101% | 110% |
| O=C(Nc1cc(-c2ccccc2)[nH]n1)c1ccc(Cl)cc1 | 87.8% | 88.4% | 79.4% | 88.3% | 56% | 81.4% | 72.5% | 70.3% | 79.5% | 104% |
| CN(C)Cc1cc(C(C)(C)CC(C)(C)C)ccc1O | 91% | 91.2% | 100% | 91.6% | 100% | 77.1% | 68.4% | 111% | 92.9% | 97.1% |
| C#C[C@H]1CCCCCC1O (stereo partly drawn) | 95.7% | 96.5% | 104% | 105% | 106% | 87% | 94.8% | 105% | 103% | 111% |
| Nc1ccc(C(=O)c2ccc(N)c(Br)c2)cc1Br | 44.4% | 65.3% | 65.5% | 29.5% | -0.543% (active) | 34.7% | -36.1% (active) | 17.9% | 34% | -30.6% (active) |
| COc1ccc(C2OC(N)=C(O)C2=O)cc1OC (stereo not drawn) | 102% | 97.5% | 102% | 105% | 110% | 98% | 93.6% | 118% | 101% | 125% |
| CC(C)=C(NC(=O)c1ccccc1)C(=O)O | 107% | 103% | 104% | 115% | 111% | 84.5% | 92.3% | 105% | 112% | 112% |
| C#CCSc1nnnn1-c1ccc(Br)c(C)c1 | 89.7% | 74.6% | 107% | 102% | 97% | 69.9% | 71.1% | 92.8% | 89.1% | 135% |
